IL1B secr inh = inflammasome signaling inhibition, IL-1 beta readout | THP-1 LPS/ATP IL-1B secretion, AlphaLISA, 16 h; active compounds read low | activity change, % at 57.5 µM | 4.7% of 360,000 active | AID 743279; in the data active = activity change below about -50%; inconclusive = mostly about -30% to -49%; also: % is scaled to controls: 0 for no effect and ±100 for the full control effect
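THP-1 cells pretreated 1 hr with compounds (up to 57.5 uM final), then stimulated with LPS (250 ng/mL final) plus ATP (1.25 mM final); secreted IL-1B measured by AlphaLISA after 16 hr, decreased signal indicating inhibition.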
KB-V1 cytotox = kills drug-selected multidrug resistant KB-V1 cells | KB-V1 MDR cells viability, CellTiter-Glo, 72 h | Potency, µM (doses to about 46.1 µM), usual class: cytotoxic | 3.4% of 400,000 active | AID 1347076; also: potency is read from the fitted curve at half-maximal effect; % is scaled to controls: 0 for no effect and ±100 for the full control effect; nearly all actives have a fitted effect of over 60% in size
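qHTS viability screen in drug-selected KB-V1 MDR cells: 72 h compound treatment at 37 degrees C, ATP luminescence end point.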
MCF10A rereplic = inducers of DNA re-replication in MCF 10A breast cells; AID 624296; Potency, µM (highest dose often 46.1 µM), without a hit: at the top dose activity, positive = re-replication, actives largely listed as activators; MCF 10A DNA re-replication, Hoechst nuclear intensity, 48 h; 2.9% of 350,000 active; also: potency is read from the fitted curve at half-maximal effect; % of control where 0% means no effect; nearly all actives have a fitted effect of over 50% in size
KB-3-1 tox = KB-3-1 parental cell cytotoxicity; KB-3-1 viability, CellTiter-Glo ATP luminescence, 72 h; Potency, µM (top dose mostly 46.1 µM), actives largely listed as cytotoxic; 1.4% of 400,000 active; also: potency is read from the fitted curve at half-maximal effect; % is scaled to controls: 0 for no effect and ±100 for the full control effect; nearly all actives have a fitted effect of over 60% in size
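Cells are dispensed, compounds pinned in, plates held at 37 °C for 72 h, then CellTiter-Glo is added and luminescence read after 10 minutes. Cell line: parental KB-3-1 in phenol-red-free DMEM, 10% FBS.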
SW480 rerep = induces DNA re-replication in SW480 colon adenocarcinoma cells; 1.8% of 340,000 active; SW480 DNA re-replication, Hoechst DNA content imaging, 48 h; AID 624297; Potency, µM (doses to about 46.1 µM), inactives show at the highest dose re-replication activation, usual class: activators; also: potency is read from the fitted curve at half-maximal effect; % of control where 0% means no effect; nearly all actives have a fitted effect of over 55% in size
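250 cells/well; 23 nL cpd via pin tool; 48 hr, 37 C, 5% CO2; Hoechst 40 min; imager read of total nuclear intensity, ex 405/em 500-530 nm.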
* hit, by the source's call; i = inactive; ? = inconclusive; . = not tested or not shown; [ ] = remark or other dose. Only some compounds are listed: those with a hit (about 9.9% of all), similar ones and a draw of the others. Unless noted, calls follow the shape of the dose curve; as a rule, active = well fitted curve in the direction sought with a large enough effect; inconclusive = small, poorly fitted or top-dose-only effect, or another doubt; inactive = no such curve, though single readings can be large; an effect the other way counts as inactive or inconclusive.

SMILES | IL1B secr inh | KB-V1 cytotox | MCF10A rereplic | KB-3-1 tox | SW480 rerep
COc1ccc(CCNC(=O)C(=O)NCC2OCCN2S(=O)(=O)c2cccs2)cc1 (stereo not drawn) | -7 | . | 11% | . | 16%
Cc1nc(N)nc(N)c1-c1ccc(Cl)c(Cl)c1 | -11 | i | 28% | ? | 13%
Cc1sc2ncn(CC(=O)N3CCOCC3)c(=O)c2c1-c1ccccc1 | 8 | i | -5% | i | 7%
CCOC(=O)c1nc(S(C)(=O)=O)ncc1Cl | -98* | i | 10% | i | ?
c1ccc(CNc2c(-c3cccc(SC4CCCCC4)c3)nc3ccccn23)cc1 | -28 | i | 18µM* | i | 6.5µM*
CCN1CCN(Cc2c(O)ccc3c2O/C(=C\C=C\c2ccccc2)C3=O)CC1 | -100* | ? | ? | 16µM* | ?
CCOc1ccccc1/C=C/c1onc(C)c1S(=O)(=O)N1CCC(C(=O)N2CCCCCC2)CC1 | -10 | i | 18µM* | ? | -8%
COc1ccc(/C=N/NC(=O)c2sc3nc(C)cc(C)c3c2N)cc1 | -26 | i | 5.8µM* | i | ?
O=C(Nc1ccc(Cl)cc1)c1ccc(OCC2CCCO2)cc1 (stereo not drawn) | 24 | 13µM* | 0% | ? | -9%
Cc1sc2nc(C3CC3)nc(N3CCN(S(=O)(=O)c4ccc(F)cc4)CC3)c2c1C | -22 | ? | ? | i | ?
CCCCCCCCCCCC(=O)NC(C(=O)OCC)C(O)c1cccc([N+](=O)[O-])c1 (stereo not drawn) | -79* | ? | ? | ? | ?
COc1ccccc1CN1CCCC(CN(CCN(C)C)C(=O)C2CCCC2)C1 (stereo not drawn) | -52* | i | -4% | i | -2%
COc1cccc(CC2(CO)CCCN(Cc3ccc(CN4CCCCC4)s3)C2)c1 (stereo not drawn) | -11 | i | ? | i | -4%
CC(=O)Nc1ccc(-n2nnnc2SCC(=O)Nc2cccc(NC(=O)c3ccco3)c2)cc1 | -21 | i | 1% | i | -3%
O=C(c1cn(-c2ccccc2)nc1-c1ccc(F)cc1)N1CCOCC1 | -12 | i | 23% | i | -2%
O=C(CNC(=O)c1ccco1)NCc1ccc2c(c1)OCO2 | 9 | ? | 3% | i | -1%
Cc1ccc(C(=O)COC(=O)c2ccc3c(c2)C(=O)N(c2cccc4ncccc24)C3=O)cc1 | 14 | i | ? | i | -3%
COc1ccc(CCN2CC(C(=O)OCC(=O)c3c(N)n(CC(C)C)c(=O)n(C)c3=O)CC2=O)cc1OC (stereo not drawn) | 21 | i | . | i | .
CC1(C)Oc2ccc3ccc(=O)oc3c2/C(=C/NC2CCCCC2)C1=O | 0 | ? | 15µM* | i | ?
COCCNC(=O)c1cnn2c(C(F)(F)F)cc(-c3ccc4c(c3)OCO4)nc12 | 18 | 2.1µM* | ? | i | -1%
N#C/C(=N\Nc1ccc(Cl)c(Cl)c1)C(=O)C1CC1 | ? | ? | ? | 16µM* | 1%
c1ccc(Sc2ncnc3ccccc23)cc1 | . | i | ? | i | -2%
COc1ccccc1NC(=O)Cc1csc(NC(=S)Nc2ccccc2)n1 | -9 | 9.2µM* | ? | ? | 2.6µM*
COCCn1c(SCC(=O)N2CC(=O)Nc3ccccc32)nc2ccccc2c1=O | -1 | i | 8% | i | ?
COC(=O)C(CCSC)NC(=O)c1cn(-c2ccc(OC)cc2)c(=O)c2ccccc12 (stereo not drawn) | -8 | ? | -1% | i | 10%
SMILES | IL1B secr inh | KB-V1 cytotox | MCF10A rereplic | KB-3-1 tox | SW480 rerep
CCCn1nc([N+](=O)[O-])c(C(C#N)c2nc3ccccc3s2)c(Cl)c1=O (stereo not drawn) | -102* | 5.8µM* | ? | ? | 1.3µM*
CC(C)NS(=O)(=O)c1ccc(OCC(=O)Nc2ccc(F)cc2F)cc1 | -7 | 16µM* | 0% | i | -4%
O=c1oc2ccc3ccccc3c2cc1-c1nnc(Nc2cc(C(F)(F)F)ccc2Cl)s1 | . | ? | . | i | .
COc1cc(C(=O)OCC(=O)NC2CCCCCC2)ccc1OCC(C)C | 0 | i | 1% | i | -1%
Cc1nn(C)cc1CN1CCCC(C(=O)c2ccc(-c3ccccc3)cc2)C1 (stereo not drawn) | -91* | i | 3% | i | 5%
CC(C)(CO)NCc1ccccc1OCC(=O)Nc1ccccc1 | -11 | i | 2% | i | 8%
Oc1ccc(C=NNC(=S)Nc2cccnc2)nc1 | 64 | 3.7µM* | ? | i | 13µM*
CCN(CC)C(=O)Cn1cc(S(=O)(=O)CC(=O)NC2CCCCC2)c2ccccc21 | -19 | i | 2% | i | -4%
CCc1cc(=O)oc2cc3occ(-c4ccc(OC)c(F)c4)c3cc12 | 42 | 1.6µM* | 2.3µM* | 18µM* | ?
COc1ccccc1NS(=O)(=O)c1cccc(C(=O)NCc2ccco2)c1 | -13 | i | -4% | i | -3%
CC1(C(=O)Nc2cccc(Oc3ccccc3)c2)CCN1Cc1cccc2c1OCO2 (stereo not drawn) | -11 | ? | . | i | .
O=C1N=C(N2CCOCC2)S/C1=C/c1cc2c(cc1[N+](=O)[O-])OCO2 | -100* | i | ? | i | -65%
CC(C(=O)NC(=O)NC1CCCCC1)N1CCN(c2ccc(O)cc2)CC1 (stereo not drawn) | -3 | 23µM* | 1% | i | -5%
COc1cc2c(c(OC)c1OC)C(c1ccc3c(c1)OCO3)CC(=O)O2 (stereo not drawn) | 33 | i | ? | i | 8%
Cc1ccc(C2=NN(Cc3nnc(-c4ccccc4)o3)C(=O)SC2)cc1 | -5 | 13µM* | ? | i | -1%
CCOC(=O)c1sc(NC(=O)CSc2nc(-c3ccco3)cc(C(F)(F)F)n2)c(C#N)c1C | 17 | i | -2% | i | -3%
COC(=O)[C@H](CC(C)C)NC(=O)NCCC1=CCCCC1 | . | i | -2% | ? | -8%
O=C(c1ccccc1)N1CCN(Cc2c[nH]c3ccccc23)CC1 | -83* | i | -1% | i | 3%
Cc1ccc(C2CC2C(=O)NNC(=S)Nc2cccc(C)c2)cc1 (stereo not drawn) | 16 | 16µM* | ? | i | ?
Cc1ccc(C(=O)Nc2ccccc2C(=O)OCc2cc(=O)n3nc(C4CC4)sc3n2)cc1 | . | ? | . | i | .
COc1ccc2[nH]c3c(c2c1)CCN1C(=O)C(CC(=O)NC/C=C(\C)CCC=C(C)C)C[C@H](C(=O)N(C(C)C)C(C)C)[C@@]31C (stereo partly drawn) | -64* | ? | 15µM* | ? | ?
CCCN1C(=O)c2[nH]nc(-c3ccccc3O)c2C1c1ccc(OCc2ccccc2)c(OC)c1 (stereo not drawn) | . | ? | . | 21µM* | .

High-throughput results deposited in PubChem BioAssay by National Center for Advancing Translational Sciences (NCATS).
